The list is not random: actives were taken first. Their share in the collection is about 6.3%.
NADH enzymes: inhibitors of PK/LDH coupling enzymes, profiling panel, artefact control, biochemical, MLSMR library | coupled PK/LDH NADH assays, four targets | IC50, µM (series often up to 10 µM), for the others: at the highest dose inhibition | 0.02% of 65,000 active | AID 774, 2007;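 active = single-dose screening hits from any of four coupled enzyme assays that gave an IC50 when retested across doses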;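 also: the DPM-DC format reads NADH fluorescence rather than 340 nm absorbance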
MK inhibit: S. pneumoniae MK inhibitors, primary screen, biochemical, PK/LDH-coupled NADH absorbance. AID 555, 2006. purified MK, PK/LDH-coupled NADH absorbance 340 nm. mevalonate kinase [Streptococcus pneumoniae D39]. 0.48% of 65,000 active. inhibition, % at 10 µM;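 active = ranked among the strongest by inhibition in the single 10 µM screen, a fixed top-ranked set picked for dose follow-up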
Autofluor 339: intrinsic fluorescence of library compounds, ex339/em460 – biochemical, MLSMR library, data from DPM-DC assay, artefact control, profiling panel. compound autofluorescence, ex339/em460 nm, NADH buffer; active compounds read high; 1 = no-compound wells, NADH background. fluorescence fold increase at 10 µM. 5.5% of 65,000 active. AID 709, 2007;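 active = at 10 µM, mean starting fluorescence two-fold or more over control wells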;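 also: signal is the first read of a kinetic run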
DPM-DC inhibit: S. pneumoniae DPM-DC inhibitors, primary screen, biochemical, PK/LDH-coupled NADH fluorescence. diphosphomevalonate decarboxylase (Streptococcus pneumoniae D39). purified DPM-DC. calls only at 10 µM. 0.49% of 65,000 active;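 active = the 320 compounds with the highest percent inhibition in the single-dose primary screen, excluding strongly autofluorescent ones, cut at about 32% in these data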;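 also: kinetic rate of NADH fluorescence loss reporting ADP formed by the decarboxylase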
PMK inhibit: S. pneumoniae PMK inhibitors, primary screen, biochemical, mevalonate pathway, pilot trial included | purified PMK, PK/LDH-coupled NADH absorbance 340 nm | inhibition, % at 10 µM | 0.49% of 65,000 active | AID 539, 2006;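 active = top-ranked compounds by inhibition in the single 10 µM screen, taking a fixed number of the strongest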;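 also: 0% = full reaction with DMSO carrier and 100% = background rate without enzyme reaction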
Abs 340nm: compound light absorbance at 340 nm, profiling panel, artefact control, biochemical, MLSMR library, data from PS, PMK, MK assays. 65,000 tested, under 10 active. compound absorbance at 340 nm, fold over control. AID 708, 2007. fold change at 10 µM;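 active = at 10 µM dose, initial 340 nm absorbance at least 2 fold that of control wells; inactive = change under 2 fold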;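 also: initial absorbance extrapolated from kinetic A340 decline of NADH oxidation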
An asterisk follows results filed as active.

Cc1cc2n(n1)C(c1ccccc1Cl)Nc1ccccc1-2 (configuration not stated) was read as NADH enzymes 3%, MK inhibit 0, Autofluor 339 1.4, DPM-DC inhibit inactive, PMK inhibit 5 and Abs 340nm 1.
For O=C(O)CCn1nnc(-c2cccs2)n1 the results were NADH enzymes 26%, MK inhibit 0, Autofluor 339 0.4, DPM-DC inhibit active, PMK inhibit 13 and Abs 340nm 0.95.
`CN(C)CCSc1nnc(-c2ccccc2)o1` gave NADH enzymes 18%, MK inhibit 5, Autofluor 339 1.2, DPM-DC inhibit active, PMK inhibit 5 and Abs 340nm 1.
`O=S(=O)(c1ccccc1)c1nc(-c2cccs2)oc1NCC1CCCO1` (configuration not stated) gave NADH enzymes 3%, MK inhibit 0, Autofluor 339 1.1, DPM-DC inhibit inactive, PMK inhibit 5 and Abs 340nm 1.1.
Screening CCCc1cc(=O)oc2cc(OCC(=O)OC)cc(OCC(=O)OC)c12 returned NADH enzymes 3%, MK inhibit 3, Autofluor 339 2.1*, PMK inhibit 2 and Abs 340nm 1.
Screening COc1ccc(-c2cc(=O)oc3cc(OCc4nn[nH]n4)ccc23)cc1 returned NADH enzymes 1%, MK inhibit 1, Autofluor 339 1.9, DPM-DC inhibit inactive, PMK inhibit 0 and Abs 340nm 1.2.
For CCOC(=O)Cc1csc(NC(=O)CCN2C(=O)c3ccccc3C2=O)n1 the results were NADH enzymes 1%, MK inhibit 0, Autofluor 339 1.1, DPM-DC inhibit inactive, PMK inhibit 4 and Abs 340nm 1.1.
c1ccc(N2CCN(c3nc(NCc4ccco4)c4ccccc4n3)CC2)cc1 was read as NADH enzymes 1%, MK inhibit 3, Autofluor 339 1.6, DPM-DC inhibit inactive, PMK inhibit 0 and Abs 340nm 1.
Screening CCCOc1ccc(-c2nnn(CC(=O)Nc3cccc(C(=O)OC)c3)n2)cc1 returned NADH enzymes 3%, MK inhibit 2, Autofluor 339 1, DPM-DC inhibit inactive, PMK inhibit 26* and Abs 340nm 1.
`CCOC(=O)C1=C(c2ccccc2)N2CCN=C2S1` gave NADH enzymes 3%, MK inhibit 2, Autofluor 339 1.1, DPM-DC inhibit inactive, PMK inhibit 22 and Abs 340nm 1.
`CCc1nc(NC(C)C)c2oc3ccccc3c2n1` gave NADH enzymes 5%, MK inhibit 15, Autofluor 339 1.1, DPM-DC inhibit inactive, PMK inhibit 0 and Abs 340nm 1.
Screening CCCOC(=O)/C(C(N)=NCc1ccccc1)=C(\O)OCCC returned NADH enzymes 4%, MK inhibit 4, Autofluor 339 0.94, DPM-DC inhibit inactive, PMK inhibit 0 and Abs 340nm 1.
For NC(=O)N1CC(O)CC1C(=O)Nc1ccc(Cl)c(Cl)c1 (configuration not stated) the results were NADH enzymes 6%, MK inhibit 5, Autofluor 339 1.1, DPM-DC inhibit inactive, PMK inhibit 14 and Abs 340nm 1.
Screening OCCNc1nc2ccc(Cl)cc2[nH]1 returned NADH enzymes 2%, MK inhibit 0, Autofluor 339 1.1, DPM-DC inhibit inactive, PMK inhibit 6 and Abs 340nm 1.
CC(C)CC1N=C2c3ccccc3N=C(SCc3cc(=O)n4ccccc4n3)N2C1=O (configuration not stated) was read as NADH enzymes 8%, MK inhibit 14, Autofluor 339 1.4, DPM-DC inhibit inactive, PMK inhibit 10 and Abs 340nm 1.2.
Nc1c(C(=O)NC2CC2)c2nc3ccccc3nc2n1-c1ccc2c(c1)OCO2 was read as NADH enzymes 6%, MK inhibit 10, Autofluor 339 3.2*, PMK inhibit 2 and Abs 340nm 1.1.
CC1(C)Cc2c(C#N)c(OCC(=O)c3ccc(Cl)cc3)nc(-c3ccco3)c2CO1 was read as NADH enzymes 1%, MK inhibit 2, Autofluor 339 2.1*, DPM-DC inhibit inactive, PMK inhibit 2 and Abs 340nm 1.1.
For C=CCSc1nnc(NC(=O)c2cccc(S(=O)(=O)N3CCOCC3)c2)s1 the results were NADH enzymes 8%, MK inhibit 6, Autofluor 339 1.1, DPM-DC inhibit inactive, PMK inhibit 9 and Abs 340nm 1.2.
COc1cc(=O)n(C)c2cc(N(C)C)ccc12 was read as NADH enzymes 9%, MK inhibit 12, Autofluor 339 4*, PMK inhibit 6 and Abs 340nm 1.1.
Screening CCCCn1c(SCC(=O)NCc2ccccc2)nc2ccc(N3CCOCC3)cc2c1=O returned NADH enzymes 5%, MK inhibit 5, Autofluor 339 2.2*, DPM-DC inhibit inactive, PMK inhibit 3 and Abs 340nm 1.
For O=C(C1CCN(Cc2ccc(OCc3ccccc3)cc2)CC1)N1CCCC1 the results were NADH enzymes 31%, MK inhibit 59*, Autofluor 339 1.1, DPM-DC inhibit inactive, PMK inhibit 34* and Abs 340nm 1.
`Cc1cc(C)n2nc[n+](C)c2n1` gave NADH enzymes 2%, MK inhibit 0, Autofluor 339 1, DPM-DC inhibit inactive, PMK inhibit 12 and Abs 340nm 0.99.
For O=C(O)CCCC(=O)N1CCN(c2nc(-c3ccccc3)c3ccccc3n2)CC1 the results were NADH enzymes 1%, MK inhibit 2, Autofluor 339 2.1*, PMK inhibit 0 and Abs 340nm 1.
`CCOC(=O)N1CCN(C(=O)c2ccc(CN(c3ccccc3)S(C)(=O)=O)cc2)CC1` gave NADH enzymes 3%, MK inhibit 9, Autofluor 339 1.1, DPM-DC inhibit inactive, PMK inhibit 0 and Abs 340nm 1.1.
Screening CCCCN(Cc1ccccc1)C(=O)c1cnc2n(c1=O)CCS2 returned NADH enzymes 4%, MK inhibit 5, Autofluor 339 1.1, DPM-DC inhibit inactive, PMK inhibit 8 and Abs 340nm 1.
Screening CC[C@@H](C)[C@H](NC(=O)C1CCN(C(=O)[C@@H](NS(=O)(=O)c2ccc(C)cc2)C(C)C)CC1)C(=O)O returned NADH enzymes 2%, MK inhibit 6, Autofluor 339 1.1, DPM-DC inhibit inactive, PMK inhibit 0 and Abs 340nm 1.
For CCOC(=O)c1c(NC(=O)c2nn(CC)cc2Br)sc2c1CCCCC2 the results were NADH enzymes 0%, MK inhibit 0, Autofluor 339 3.6*, PMK inhibit 0 and Abs 340nm 1.1.

Bioassay records: PubChem, SRMLSC
